Data on 32 compounds can be found in PubChem BioAssay AID651642 (Sanford-Burnham Center for Chemical Genomics, 2012).

Each structure is given as a SMILES string. The source made the active and inactive calls.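 How the source made its calls: active means average half-effect concentration of 10 µM or less in every one of the four cell panels; inactive means the rest.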

The assay deals with H9c2. The assay can be described thus: cardiomyocyte survival under oxidative or metabolic stress – cell-based, panel, H9c2 and HL-1, H2O2, 2-deoxyglucose, ATP luminescence, SAR follow-up (AID 651642). The note with it: H9c2/HL-1 cardiomyocyte 2-deoxyglucose damage, mean of runs, with 2-deoxyglucose.
As to `COc1cc(-c2cc(C(=O)NCC(=O)Nc3ccc(C(C)=O)cc3)c3ccccc3n2)cc(OC)c1OC`, the call was inactive.
Regarding `COc1cc(-c2cc(C(=O)Nc3cccc(C(C)=O)c3)c3ccccc3n2)cc(OC)c1OC`, the result was inactive.
The value for `COc1cc(-c2cc(C(=O)Nc3cccc(C(=O)Nc4ccccc4)c3)c3ccccc3n2)cc(OC)c1OC` was “active”; that for `COc1cc(-c2cc(C(=O)NCC(=O)Nc3ccc(C(C)=O)cc3)c3cc(C)ccc3n2)cc(OC)c1OC` was “active”; that for `COc1ccc2c(c1OC)C(=O)N1c3ccccc3C(=O)N(Cc3ccc(F)cc3)C21` (configuration not stated) was “inactive”.
The value for `COc1cc(-c2cc(C(=O)Nc3cccc(C(C)=O)c3)c3ccc(Cl)cc3n2)cc(OC)c1OC` was “inactive”.
With `COc1cc(-c2cc(C(=O)Nc3cccc(C(=O)O)c3)c3ccccc3n2)cc(OC)c1OC` the entry was “inactive”; with `COc1cc(-c2cc(C(=O)Nc3cccc(C(=O)NCc4ccccc4)c3)c3ccccc3n2)cc(OC)c1OC`, “active”; with `COc1cc(-c2cc(C(=O)NCC(=O)Nc3cccc(C(C)=O)c3)c3cc(F)ccc3n2)cc(OC)c1OC`, “active”.
In the case of `COc1ccc2c(c1OC)C(=O)N1c3ccccc3C(=O)N(Cc3ccccc3Cl)C21` (configuration not stated), the compound was classed as inactive.
With `COc1ccc2c(c1OC)C(=O)N1c3ccccc3C(=O)N(Cc3cccc(Br)c3)C21` (configuration not stated) the entry was “inactive”; with `COc1ccc2c(c1OC)C(=O)N1c3ccccc3C(=O)N(Cc3ccccc3Br)C21` (configuration not stated), “inactive”.
For the compound `COc1cc(-c2cc(C(=O)Nc3cccc(-c4nn[nH]n4)c3)c3ccccc3n2)cc(OC)c1OC`, the outcome was inactive.
With `COc1cc(-c2cc(C(=O)NCC(=O)Nc3cccc(C(C)=O)c3)c3cc(C)ccc3n2)cc(OC)c1OC`, the compound was classed as inactive.
In the case of `COc1cc(-c2cc(C(=O)Nc3cccc(C(N)=O)c3)c3ccccc3n2)cc(OC)c1OC`, the outcome was inactive.
`COc1cc(-c2cc(C(=O)Nc3cccc(C#N)c3)c3ccccc3n2)cc(OC)c1OC`: the call was inactive.
The value for `CCOC(=O)c1cccc(NC(=O)CNC(=O)c2cc(-c3cc(OC)c(OC)c(OC)c3)nc3ccccc23)c1` was “inactive”; that for `CCOC(=O)c1cccc(NC(=O)c2cc(-c3cc(OC)c(OC)c(OC)c3)nc3ccc(Br)cc23)c1` was “inactive”.
On to `COc1cc(-c2cc(C(=O)Nc3cccc(C(C)=O)c3)c3cc(C)ccc3n2)cc(OC)c1OC`, for which the outcome was inactive.
In the case of `COc1ccc2c(c1OC)C(=O)N1c3ccccc3C(=O)N(Cc3ccccc3C)C21` (configuration not stated), the result was inactive.
With `COc1ccc2c(c1OC)C(=O)N1c3ccccc3C(=O)N(Cc3cccc(Cl)c3Cl)C21` (configuration not stated) the entry was “active”; with `CCOC(=O)c1cccc(NC(=O)c2cc(-c3cc(OC)c(OC)c(OC)c3)nc3cc(Cl)ccc23)c1`, “inactive”.
Consider `COc1ccc(NC(=O)CNC(=O)c2cc(-c3cc(OC)c(OC)c(OC)c3)nc3ccccc23)cc1`, for which the compound was classed as inactive.
The value for `COc1cc(-c2cc(C(=O)Nc3cccc(C(=O)N4CCOCC4)c3)c3ccccc3n2)cc(OC)c1OC` was “inactive”; that for `CCOC(=O)c1cccc(NC(=O)c2cc(-c3cc(OC)c(OC)c(OC)c3)nc3ccc(C)cc23)c1` was “inactive”.
In the case of `CCOC(=O)c1ccc(NC(=O)c2cc(-c3cc(OC)c(OC)c(OC)c3)nc3ccccc23)cc1`, the compound was called inactive.
The value for `CCOC(=O)c1cccc(NC(=O)c2cc(-c3cc(OC)c(OC)c(OC)c3)nc3ccc(Cl)cc23)c1` was “inactive”; that for `COc1ccc2c(c1OC)C(=O)N1c3ccccc3C(=O)N(Cc3ccccc3F)C21` (configuration not stated) was “inactive”; that for `COc1ccc2c(c1OC)C(=O)N1c3ccccc3C(=O)N(Cc3c(Cl)cccc3Cl)C21` (configuration not stated) was “inactive”.
`CCOC(=O)c1cccc(NC(=O)c2cc(-c3cc(OC)c(OC)c(OC)c3)nc3c(Cl)cccc23)c1`: the result was inactive.
Consider `COc1cc(-c2cc(C(=O)Nc3cccc(C(=O)NC4CC4)c3)c3ccccc3n2)cc(OC)c1OC`, for which the result was inactive.
The value for `COc1ccc2c(c1OC)C(=O)N1c3ccccc3C(=O)N(Cc3ccc(C)cc3)C21` (configuration not stated) was “inactive”.
